# Where “and” joins values, the source holds several entries; their conditions need not be identical. Identical values can stand only once. In all, about 5,500 compounds went through this assay and about 2,000 (36%) were called active. Another 18% or so got no clear call; they are omitted. Rule as the data show it: active = normalized growth mostly below about 0.91 (no sharp cut-off); inconclusive = no clear call, values can overlap the other calls; inactive = mostly above about 0.92. Some of the results follow.
# Test: chemical genetic growth profiling, strain panel (AID 1159580);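 also: tested at 20 µM; growth read once vehicle control cultures reached saturation at 30 °C; 1 = growth at the plate median or of vehicle wells; lower values mean less growth of the strain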
# Conditions: S. cerevisiae deletion strains, growth OD
structure (smiles),measurement,setting,value
CC[C@@]1(O)C(=O)OCc2c1cc1n(c2=O)Cc2cc3ccccc3nc2-1,normalized growth,"locus YAL013W, strain DEP1, stronger effect = lower value",0.829 (active)
same,normalized growth,"locus YAL021C, strain ccr4, stronger effect = lower value",0.327 (active)
same,normalized growth,"locus YAL026C, strain drs2, stronger effect = lower value",0.626 (active)
same,normalized growth,"locus YAL030W, strain snc1, stronger effect = lower value",0.813 (active)
same,normalized growth,"locus YBL061C, strain skt5, stronger effect = lower value",0.859 (active)
same,normalized growth,"locus YBR009C, strain hhf1, stronger effect = lower value",0.681 (active)
same,normalized growth,"locus YBR021W, strain FUR4, stronger effect = lower value",0.889 (inactive)
same,normalized growth,"locus YBR023C, strain chs3, stronger effect = lower value",0.803 (active)
same,normalized growth,"locus YBR171W, strain sec66, stronger effect = lower value",0.949 (inactive)
same,normalized growth,"locus YBR229C, strain ROT2, stronger effect = lower value",0.982 (inactive)
same,normalized growth,"locus YBR231C, strain swc5, stronger effect = lower value",0.696 (active)
same,normalized growth,"locus YBR279W, strain paf1, stronger effect = lower value",0.98 (inactive)
same,normalized growth,"locus YCL011C, strain gbp2, stronger effect = lower value",0.577 (active)
same,normalized growth,"locus YCL016C, strain dcc1, stronger effect = lower value",0.134 (active)
same,normalized growth,"locus YCL029C, strain bik1, stronger effect = lower value",0.884 (active)
same,normalized growth,"locus YCL061C, strain MRC1, stronger effect = lower value",0.821 (active)
same,normalized growth,"locus YCL069W, strain vba3, stronger effect = lower value",0.788 (active)
same,normalized growth,"locus YCR088W, strain abp1, stronger effect = lower value",0.747 (active)
same,normalized growth,"locus YDL005C, strain med2, stronger effect = lower value",0.882 (active)
same,normalized growth,"locus YDL035C, strain GPR1, stronger effect = lower value",0.843 (active)
same,normalized growth,"locus YDL040C, strain nat1, stronger effect = lower value",0.952 (inactive)
same,normalized growth,"locus YDL074C, strain BRE1, stronger effect = lower value",0.613 (active)
same,normalized growth,"locus YDL101C, strain DUN1, stronger effect = lower value",0.654 (active)
same,normalized growth,"locus YDL134C, strain PPH21, stronger effect = lower value",0.81 (active)
same,normalized growth,"locus YDL185W, strain tfp1, stronger effect = lower value",0.782 (active)
same,normalized growth,"locus YDL192W, strain arf1, stronger effect = lower value",0.838 (active)
same,normalized growth,"locus YDR001C, strain nth1, stronger effect = lower value",0.882 (active)
same,normalized growth,"locus YDR069C, strain doa4, stronger effect = lower value",0.767 (active)
same,normalized growth,"locus YDR101C, strain arx1, stronger effect = lower value",0.897 (active)
same,normalized growth,"locus YDR137W, strain rgp1, stronger effect = lower value",0.74 (active)
same,normalized growth,"locus YDR150W, strain NUM1, stronger effect = lower value",0.998 (inactive)
same,normalized growth,"locus YDR159W, strain sac3, stronger effect = lower value",0.821 (active)
same,normalized growth,"locus YDR162C, strain NBP2, stronger effect = lower value",0.688 (active)
same,normalized growth,"locus YDR195W, strain ref2",0.538 (active)
same,normalized growth,"locus YDR297W, strain sur2, stronger effect = lower value",0.884 (active)
same,normalized growth,"locus YDR318W, strain mcm21, stronger effect = lower value",0.796 (active)
same,normalized growth,"locus YDR334W, strain swr1, stronger effect = lower value",0.786 (active)
same,normalized growth,"locus YDR335W, strain msn5, stronger effect = lower value",0.841 (active)
same,normalized growth,"locus YDR388W, stronger effect = lower value",0.793 (active)
same,normalized growth,"locus YDR392W, strain spt3, stronger effect = lower value",0.284 (active)
same,normalized growth,"locus YDR502C, strain sam2, stronger effect = lower value",0.803 (active)
same,normalized growth,"locus YEL003W, strain gim4, stronger effect = lower value",0.834 (active)
same,normalized growth,"locus YEL037C, strain rad23, stronger effect = lower value",0.851 (active)
same,normalized growth,"locus YEL061C, strain CIN8 (second series), stronger effect = lower value",0.848 (active)
same,normalized growth,"locus YEL061C, strain CIN8, stronger effect = lower value",0.947 (inactive)
same,normalized growth,"locus YER015W, strain faa2, stronger effect = lower value",0.784 (active)
same,normalized growth,"locus YER016W, strain bim1, stronger effect = lower value",0.754 (active)
same,normalized growth,"locus YER110C, stronger effect = lower value",0.944 (inactive)
same,normalized growth,"locus YER111C, strain swi4, stronger effect = lower value",0.97 (inactive)
same,normalized growth,"locus YER155C, strain BEM2 (second series), stronger effect = lower value",0.887 (inactive)
same,normalized growth,"locus YER155C, strain BEM2, stronger effect = lower value",0.837 (active)
same,normalized growth,"locus YER167W, strain BCK2, stronger effect = lower value",0.82 (active)
same,normalized growth,"locus YFR010W, strain ubp6, stronger effect = lower value",0.617 (active)
same,normalized growth,"locus YGL078C, strain dbp3, stronger effect = lower value",0.883 (active)
same,normalized growth,"locus YGL086W, strain mad1, stronger effect = lower value",0.847 (active)
same,normalized growth,"locus YGL167C, strain pmr1, stronger effect = lower value",0.95 (inactive)
same,normalized growth,"locus YGL173C, strain kem1, stronger effect = lower value",0.882 (active)
same,normalized growth,"locus YGL227W, strain vid30, stronger effect = lower value",0.894 (active)
same,normalized growth,"locus YGL240W, strain doc1, stronger effect = lower value",0.565 (active)
same,normalized growth,"locus YGL248W, strain PDE1, stronger effect = lower value",0.879 (active)
same,normalized growth,"locus YGL253W, strain hxk2, stronger effect = lower value",0.885 (active)
same,normalized growth,"locus YGR135W, strain pre9, stronger effect = lower value",0.878 (active)
same,normalized growth,"locus YGR229C, strain SMI1, stronger effect = lower value",0.384 (active)
same,normalized growth,"locus YGR252W, strain gcn5, stronger effect = lower value",0.655 (active)
same,normalized growth,"locus YHR013C, strain ard1, stronger effect = lower value",0.868 (inactive)
same,normalized growth,"locus YHR027C, strain rpn1, stronger effect = lower value",0.933 (inactive)
same,normalized growth,"locus YHR030C, strain SLT2, stronger effect = lower value",0.94 (inactive) and 0.843 (active)
same,normalized growth,"locus YHR079C, strain IRE1 (second series), stronger effect = lower value",0.801 (active)
same,normalized growth,"locus YHR079C, strain IRE1, stronger effect = lower value",0.791 (active)
same,normalized growth,"locus YHR094C, strain hxt1, stronger effect = lower value",0.941 (inactive)
same,normalized growth,"locus YHR129C, strain ARP1, stronger effect = lower value",0.801 (active)
same,normalized growth,"locus YHR142W, strain chs7, stronger effect = lower value",0.772 (active)
same,normalized growth,"locus YHR200W, strain rpn10, stronger effect = lower value",0.711 (active)
same,normalized growth,"locus YIL066C, strain RNR3, stronger effect = lower value",0.921 (inactive)
same,normalized growth,"locus YIL073C, strain SPO22, stronger effect = lower value",0.598 (active)
same,normalized growth,"locus YIL125W, strain kgd1, stronger effect = lower value",0.774 (active)
same,normalized growth,"locus YIR030C, strain dcg1, stronger effect = lower value",0.826 (active)
same,normalized growth,"locus YJL092W, strain hpr5, stronger effect = lower value",0.22 (active)
same,normalized growth,"locus YJL095W, strain BCK1 (second series), stronger effect = lower value",0.855 (active)
same,normalized growth,"locus YJL095W, strain BCK1, stronger effect = lower value",0.751 (active) and 0.84 (active)
same,normalized growth,"locus YJL115W, strain asf1, stronger effect = lower value",0.132 (active)
same,normalized growth,"locus YJL129C, strain trk1, stronger effect = lower value",0.537 (active)
same,normalized growth,"locus YJL134W, strain LCB3, stronger effect = lower value",0.997 (inactive)
same,normalized growth,"locus YJL154C, strain vps35, stronger effect = lower value",0.811 (active)
same,normalized growth,"locus YJL164C, strain tpk1, stronger effect = lower value",0.634 (active)
same,normalized growth,"locus YJL166W, strain qcr8, stronger effect = lower value",0.748 (active)
same,normalized growth,"locus YJL168C, strain set2, stronger effect = lower value",0.961 (inactive)
same,normalized growth,"locus YJL187C, strain SWE1 (second series), stronger effect = lower value",0.848 (active)
same,normalized growth,"locus YJL187C, strain SWE1, stronger effect = lower value",0.876 (active)
same,normalized growth,"locus YJR043C, strain POL32, stronger effect = lower value",0.561 (active)

# Source: PubChem BioAssay AID1159580 (chemical genetic matrix, 2015)
